Source: PubChem BioAssay (NCATS)
Records with an inconclusive call do not appear. Entries that show only a call come without a potency. The source made the active and inactive calls. Unless noted, the call rests on the fitted dose curve; in most records, active means well fitted curve in the direction sought with a large enough effect; inconclusive means small, poorly fitted or top-dose-only effect, or another doubt; inactive means no such curve, though single readings can be large; an effect the other way counts as inactive or inconclusive.

What was measured:
[1] = Primary qHTS for inhibitors of La Crosse Virus (LACV) - induced cell death in SH-SY5Y cells (AID 1508616);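 further: top concentration of the series differs between compounds; higher means more rescue of cells from virus-induced death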
In short: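 Protection against LACV-induced cell death is scored in SH-SY5Y cells exposed to compounds and virus (0.01 MOI) for 6 days. Data normalized to virus-infected DMSO wells and virus-free DMSO wells.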

[2] = molecular target: Calcium and integrin-binding protein 1 (Homo sapiens) (UniProt Q99828); test: Primary qHTS for Identification of Calcium Integrin Binding Protein 1 (CIB1) Competitor (AID 1508620);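 further: GST tagged CIB1 binding a fluorescein labelled alphaIIb integrin peptide tracer; top concentration of the series differs between compounds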
In short: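 Fluorescence polarization competition: GST-tagged CIB1 (1 uM final) preincubated with compound 15 min at room temperature, then FITC-labelled alphaIIb peptide (100 nM final) added. After 15 min at room temperature, polarization read at Ex 480/Em 540.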

[3] = Primary qHTS for small molecule stabilizers of the endoplasmic reticulum resident proteome: Secreted ER Calcium Modulated Protein (SERCaMP) assay (AID 1508630)
In short: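 GLuc-SERCaMP-expressing SH-SY5Y cells, pretreated 16 h with compound, are challenged with thapsigargin to empty ER calcium stores; after 4 h, coelenterazine is added directly to the medium and luminescence is imaged.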

[4] = A High-Content qHTS Against Drug Library for the Identification of Small Molecules that Inhibit DYT1 Early Onset Primary Dystonia-Associated Cell Pathology (AID 1645839; calls by dose curve)
In short: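 Flp-In T-REx 293 cells with tetracycline-inducible EGFP-delE hTOR1A (WT EGFP-hTOR1A as reference), 800 cells/well; compound added with tetracycline, 48 h at 37 C. Fixed, permeabilized cells imaged; %pathology (punctate TorsinA) primary, cell count counterscreen.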

[5] = Cytotoxicity counterscreen for inhibitors of SARS-CoV-2 cell entry (AID 1645845; calls by dose curve; further: nearly all actives have a fitted effect of over 50% in size)
In short: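 HEK293-ACE2 cells (Expi293F stably expressing human ACE2) seeded overnight, then compound for 1 h plus 48 h at 37C. Viability as ATP content by luminescence; normalized to wells with cells and media-only wells.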

[6] = molecular target: Cytochrome P450 2C9 (Homo sapiens) (UniProt P11712); test: Cytochrome P450 family 2 subfamily C member 9 (CYP2C9) small molecule antagonists: luciferase biochemical (cell-free) qHTS assay (AID 1645842; active means well fitted curve in the direction sought with a large enough effect in the repeat runs; an effect the other way counts as inactive or inconclusive; further: nearly all actives have a fitted effect of over 55% in size; further: potency means the concentration at half of the fitted maximal effect)
In short: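 Luminescence, after 20 min with luciferin detection reagent, reflected CYP2C9 turnover during a 1 h NADPH-driven reaction at 37C. Enzyme-substrate mix contained 0.4% bovine serum albumin and was preincubated with compound 10 min at room temperature.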

[7] = Primary qHTS to identify inhibitors of SARS-CoV-2 cell entry (AID 1645846; calls by dose curve; further: nearly all actives have a fitted effect of over 45% in size); details: activity change, negative = inhibition: at 57.1 µM (top of the series) unless noted
In short: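 HEK293-ACE2 (Expi293F, stable hACE2), 1500 cells/well, o/n 37C; cpd 23 nL pin, 1 h; MLV-PP w/ SARS-CoV-2-S (Wuhan-Hu-1, Δ19 C-term); 48 h 37C; Bright-Glo luminescence; normalized vs S-PP and bald PP.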

[8] = molecular target: Cytochrome P450 2D6 (Homo sapiens) (UniProt P10635); test: Cytochrome P450 family 2 subfamily D member 6 (CYP2D6) small molecule antagonists: luciferase biochemical (cell-free) qHTS assay (AID 1645840; active means well fitted curve in the direction sought with a large enough effect in the repeat runs; an effect the other way counts as inactive or inconclusive; further: nearly all actives have a fitted effect of over 55% in size; further: potency means the concentration at half of the fitted maximal effect)
In short: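 P450-Glo luminescent screen: recombinant CYP2D6 enzyme–proluciferin substrate mix preincubated with compound 10 min at room temperature, then NADPH regeneration added for 1 h at room temperature. Detection reagent added for 20 min; luciferin light read as relative luminescence units.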

[9] = Primary qHTS for inhibitors of nuclear receptor binding SET domain protein 2 (NSD2) in an isogenic RCH-ACV NSD2 p.E1099K mutant (9B) (AID 1645876); further: nearly all actives have a fitted effect of over 70% in size
[10] = molecular target: N-terminal Xaa-Pro-Lys N-methyltransferase 1 (Homo sapiens) (UniProt Q9BV86); test: Confirmatory qHTS for Inhibitors of N-terminal methyltransferase 1 (NTMT1): MTaseGlo Assay (AID 1645874);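 further: luminescence from SAH made as NTMT1 methylates SPKRIA peptide using SAM; nearly all actives have a fitted effect of over 65% in size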
In short: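 Compounds are incubated with 125 nM NTMT1 and 100 uM SAM for 15 min before the SPKRIA peptide (1 uM) starts a 30 min room-temperature methylation. SAH is measured by coupled luciferase luminescence and curves fitted to a Hill equation.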

[11] = Confirmatory qHTS to identify inhibitors of SARS-CoV-2 cell entry (AID 1645844; calls by dose curve; further: potency means the concentration at half of the fitted maximal effect; nearly all actives have a fitted effect of over 45% in size)
In short: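 HEK293-ACE2 cells were pretreated 1 h with compound, then infected with MLV-based pseudoparticles bearing C-terminally truncated Wuhan-Hu-1 spike for 48 h at 37C; luciferase luminescence normalized to spike PP and bald PP wells.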

Chain of Cytochrome P450 2C9 (Homo sapiens) (P11712 whole entry, looked up): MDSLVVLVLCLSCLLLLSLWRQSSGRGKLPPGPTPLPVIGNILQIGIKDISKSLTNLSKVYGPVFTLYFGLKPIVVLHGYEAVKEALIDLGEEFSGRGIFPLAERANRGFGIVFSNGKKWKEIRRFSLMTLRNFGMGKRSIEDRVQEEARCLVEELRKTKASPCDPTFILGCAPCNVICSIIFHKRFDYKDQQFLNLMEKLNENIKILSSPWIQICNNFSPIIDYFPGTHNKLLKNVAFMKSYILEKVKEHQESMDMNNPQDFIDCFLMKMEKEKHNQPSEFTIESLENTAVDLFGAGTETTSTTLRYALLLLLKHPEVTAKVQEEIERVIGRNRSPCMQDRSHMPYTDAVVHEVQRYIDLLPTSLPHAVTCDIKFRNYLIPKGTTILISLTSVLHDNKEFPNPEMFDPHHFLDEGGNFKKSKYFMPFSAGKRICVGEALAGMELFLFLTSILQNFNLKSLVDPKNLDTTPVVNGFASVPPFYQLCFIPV
Chain of Calcium and integrin-binding protein 1 (Homo sapiens) (Q99828 whole entry, looked up): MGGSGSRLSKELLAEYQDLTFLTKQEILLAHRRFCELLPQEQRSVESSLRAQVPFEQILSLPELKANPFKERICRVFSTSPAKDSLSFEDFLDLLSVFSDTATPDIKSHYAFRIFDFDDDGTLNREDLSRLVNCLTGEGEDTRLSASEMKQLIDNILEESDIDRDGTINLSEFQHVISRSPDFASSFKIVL
Chain of Cytochrome P450 2D6 (Homo sapiens) (P10635 whole entry, looked up): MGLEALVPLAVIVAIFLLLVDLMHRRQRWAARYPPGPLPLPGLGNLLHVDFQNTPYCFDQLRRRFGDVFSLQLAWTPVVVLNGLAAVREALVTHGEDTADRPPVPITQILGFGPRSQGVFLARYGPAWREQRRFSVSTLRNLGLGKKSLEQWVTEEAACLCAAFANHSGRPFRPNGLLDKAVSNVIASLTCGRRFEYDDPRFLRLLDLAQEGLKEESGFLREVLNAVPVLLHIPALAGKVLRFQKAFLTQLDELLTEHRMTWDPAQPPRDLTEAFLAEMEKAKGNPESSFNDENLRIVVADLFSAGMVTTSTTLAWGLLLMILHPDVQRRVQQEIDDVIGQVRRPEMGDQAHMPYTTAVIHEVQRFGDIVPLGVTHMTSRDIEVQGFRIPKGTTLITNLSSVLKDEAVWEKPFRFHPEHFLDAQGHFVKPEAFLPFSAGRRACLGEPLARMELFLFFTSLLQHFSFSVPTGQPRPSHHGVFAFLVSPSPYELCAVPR
Chain of N-terminal Xaa-Pro-Lys N-methyltransferase 1 (Homo sapiens) (Q9BV86 whole entry, looked up): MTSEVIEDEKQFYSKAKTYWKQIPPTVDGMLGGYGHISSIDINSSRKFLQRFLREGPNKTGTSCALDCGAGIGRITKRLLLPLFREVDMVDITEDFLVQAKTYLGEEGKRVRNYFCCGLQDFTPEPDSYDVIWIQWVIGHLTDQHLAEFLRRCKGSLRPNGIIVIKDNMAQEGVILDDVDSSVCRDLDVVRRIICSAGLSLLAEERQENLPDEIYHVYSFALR

Compound	outcome [1]	Potency [2]	outcome [3]	outcome [4]	Potency [5]	Potency [6]	Potency [7]	Potency [8]	Potency [9]	activity change, negative = inhibition [7] [%]	Potency [10]	Potency [11]
C[C@@H]1CC[C@H]2[C@@H](C)C(=O)O[C@@H]3O[C@@]4(C)CC[C@@H]1[C@]32OO4	inactive	inactive	inactive	inactive	inactive							
CNC(C)Cc1ccccc1OC (centres undefined)	inactive	inactive	inactive	inactive	inactive	inactive	inactive					
Cc1nnc2n1-c1sc(CCC(=O)N3CCOCC3)cc1C(c1ccccc1Cl)=NC2	inactive	inactive	inactive	inactive	inactive			inactive	inactive			
CN1C(=O)CN=C(c2ccccc2)c2cc([N+](=O)[O-])ccc21	inactive	inactive	inactive	inactive		inactive		inactive	inactive			
CC(C)C(Br)C(=O)NC(N)=O (centres undefined)	inactive	inactive	inactive	inactive	inactive			inactive	inactive	4.07		
C[N+]1(C)[C@@H]2CC[C@H]1CC(OC(=O)C(CO)c1ccccc1)C2 (some centres undefined)	inactive	inactive	inactive	inactive	inactive	inactive	inactive		inactive			
OC(O)C(Cl)(Cl)Cl	inactive	inactive	inactive	inactive		inactive			inactive			
C[C@]12CC[C@H](O)CC1=CC[C@@H]1[C@@H]2CC[C@]2(C)C(=O)CC[C@@H]12	inactive	inactive	inactive	inactive	inactive	inactive	inactive					
CC(Cc1ccccc1)NCc1ccccc1Cl (centres undefined)	inactive	inactive	inactive	inactive	inactive			0.155 µM (active)		-7.69		
O=C(CCCCl)c1ccc(F)cc1	inactive	inactive	inactive	inactive		inactive			inactive			
CC(C)[N+](C)(CCC(C(N)=O)(c1ccccc1)c1ccccc1)C(C)C	inactive	inactive	inactive	inactive				1.95 µM (active)	inactive	-0.507		
CCNc1nc(Cl)nc(NCC)n1	inactive	inactive	inactive	inactive		inactive		inactive	inactive			
CCOC(=O)C(c1c(O)c2ccccc2oc1=O)c1c(O)c2ccccc2oc1=O	inactive	inactive	inactive	inactive		3.09 µM (active)		inactive	inactive			
CCN1CCCC1CNC(=O)C(O)(c1ccccc1)c1ccccc1 (centres undefined)	inactive	inactive	inactive	inactive		inactive		3.09 µM (active)	inactive			
C[C@]12CC[C@H]3[C@@H](CC=C4C[C@@H](O)CC[C@@]43C)[C@@H]1CC[C@@H]2O	inactive	inactive	inactive	inactive		inactive			inactive			
CCOC(=O)NC(O)C(Cl)(Cl)Cl (centres undefined)	inactive	inactive	inactive	inactive		inactive		inactive	inactive			
COc1ccc(OC)c(CC(C)N)c1 (centres undefined)	inactive	inactive	inactive	inactive		inactive		6.05 µM (active)	inactive			
CCCOC(=O)Cc1ccc(OCC(=O)N(CC)CC)c(OC)c1	inactive	inactive	inactive	inactive				inactive	inactive			
C[N+](C)(C)CCOC(=O)C(O)(c1ccccc1)c1ccccc1	inactive	inactive	inactive	inactive				15.5 µM (active)	inactive			
COc1cc(CC(C)N)cc2c1OCO2 (centres undefined)	inactive	inactive	inactive	inactive		inactive						
O=c1[nH]c2cc(Cl)ccc2n1C1CCNCC1	inactive	inactive	inactive	inactive				19.5 µM (active)	inactive			
CCOC(=O)c1ncn2c1CN(C)C(=O)c1c(I)cccc1-2	inactive	inactive	inactive	inactive	inactive	inactive	inactive		inactive			
Cc1nc2ccccc2c(=O)n1-c1ccccc1Cl	inactive	inactive	inactive	inactive		27.7 µM (active)						
CCOC(=O)NC(C)(C)Cc1ccc(Cl)cc1	inactive	inactive	inactive	inactive				inactive	inactive			
COCC(=O)N(c1c(C)cccc1C)C(C)C(=O)OC (centres undefined)	inactive	inactive	inactive	inactive		inactive		inactive	inactive			
CCc1cc(OC)c(C[C@H](C)N)cc1OC	inactive	inactive	inactive	inactive		inactive					inactive	
C=CC[C@]1(O)CC[C@H]2[C@@H]3CCC4=CC(=O)CCC4=C3C=C[C@@]21C	inactive	inactive	inactive	inactive	inactive	11 µM (active)						15.2 µM (active)
CCN(CC)CCOC(=O)C(C)(c1ccccc1)c1ccccc1	inactive	inactive	inactive	inactive				1.38 µM (active)	inactive			
